According to PubChem BioAssay (Tox21):
Results filed as inconclusive are left out. Entries that show only a call come without a potency. The source made the active and inactive calls. Unless noted, calls follow the shape of the dose curve; as a rule, active = well fitted curve in the direction sought with a large enough effect in the repeat runs; inconclusive = weak or mixed curves; inactive = no such curve, though single readings can be large; an effect the other way counts as inactive or inconclusive. Starred links: 1 amine or outer side, 2 acyl side, 3 side chain; linkers in the order of their positions; H or OH if unused. Positions of bridges follow the written chain, without caps; N, C: chain ends. Non-standard residues stand in square brackets, D forms with d. Residues, ends and D or L forms follow the SMILES beside them. *: point of attachment. X5 = NC1=N[C@@H]([C@H](N[*:1])C(=O)[*:2])C[C@H](O)N1; ΔAla(Z-3-ureido) = NC(=O)N/C=C(\N)C(=O)O; β3hOrn = NCCC[C@H](N)CC(=O)*; Orn = NCCC[C@H](N)C(=O)O; Dap = NC[C@H](N)C(=O)O; Mpa = O=C(O)CCS

Tests used:
[1] = qHTS assay for small molecule agonists of the p53 signaling pathway (AID 651631; calls by dose curve; also: nearly all actives have a fitted effect of over 15% in size; also: potency is read from the fitted curve at half-maximal effect)
Summary of the method: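 p53RE-bla HCT-116 cells; compounds 16 h, 37 °C; LiveBLAzer B/G FRET substrate 2 h RT; fluorescence intensity read-out, qHTS format.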

[2] = qHTS assay for small molecules that induce genotoxicity in human embryonic kidney cells expressing luciferase-tagged ATAD5 (AID 651632); also: nearly all actives have a fitted effect of over 15% in size
Summary of the method: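 Reporter cells (HEK293T) express luciferase-tagged ATAD5, a protein that accumulates after DNA damage. Treat 16 hr at 37C/5% CO2, add Amplite, wait 30 min at RT, and read luminescence.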

[3] = qHTS assay for small molecule agonists of the p53 signaling pathway - cell viability (AID 651633; calls by dose curve;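 also: p53RE-bla HCT reporter cells with a stable beta-lactamase p53 reporter; series mostly up to about 83 µM; nearly all actives have a fitted effect of over 30% in size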)
Summary of the method: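 Viability counter-read: CellTiter-Glo luminescence (30 min, room temperature) in the same p53RE-bla plates. These plates had been exposed to compounds for 16 h at 37 C.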

[4] = qHTS assay for small molecules that induce genotoxicity in human embryonic kidney cells expressing luciferase-tagged ATAD5 - cell viability (AID 651634; calls by dose curve; also: nearly all actives have a fitted effect of over 25% in size)
Summary of the method: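 Seeding of 2,000 HEK293T ATAD5-luciferase cells per well preceded pin-tool compound transfer. Plates sat 15.5 hr at 37C under 5% CO2, then fluorescence was read after 30 min with CellTiter-Fluor.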

[5] = qHTS assay for small molecule disruptors of the mitochondrial membrane potential - cell viability (AID 720634; calls by dose curve;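 also: human HepG2 liver cancer cells; series mostly up to about 83 µM; nearly all actives have a fitted effect of over 20% in size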)
Summary of the method: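 Measuring cytotoxicity alongside mitochondrial potential, the screen quantified ATP by luminescence in HepG2 cells after 1 hr compound incubation and a 30 min room-temperature CellTiter-Glo step.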

[6] = qHTS assay for small molecule disruptors of the mitochondrial membrane potential (AID 720635); also: potency is read from the fitted curve at half-maximal effect
Summary of the method: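 Mitochondrial membrane potential tracked with Mito-MPS dye, red aggregates (ex 540/em 590 nm) against green monomers (ex 490/em 535 nm). Compound treatment 1 hr at 37C, dye 30 min in HepG2.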

[7] = qHTS assay to test for compound auto fluorescence at 590 nm (red) in HepG2 cells (AID 720674)
Summary of the method: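 1 hr compound incubation on HepG2 cells, 37 C, 5% CO2; plate read ex 540 nm / em 590 nm; intensities reported as Rose Bengal sodium equivalents.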

[8] = qHTS assay to test for compound auto fluorescence at 535 nm (green) in HepG2 cells (AID 720675)
[9] = qHTS assay to test for compound auto fluorescence at 460 nm (blue) in HEK293 cells (AID 720678)
Summary of the method: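 HEK293 cells (2,000/well, medium with 10% dialyzed FBS) attached 4-5 hr, then exposed to compound overnight at 37C, 5% CO2. Blue fluorescence read at 405/460 nm, with triamterene as reference fluorophore.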

[10] = qHTS assay to test for compound auto fluorescence at 590 nm (red) in HEK293 cells (AID 720679)
Summary of the method: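 HEK293 cells (2,000/well, 10% dialyzed FBS) attached 4-5 hr, then dosed with compound or DMSO and incubated overnight at 37C, 5% CO2. Red fluorescence read at 540/590 nm, Rose Bengal sodium as reference fluorophore.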

SMILES | Potency [1] | Potency [2] | Potency [3] | Potency [4] | Potency [5] | Potency [6] | Potency [7] | Potency [8] | Potency [9] | Potency [10]
C[C@@H]1C/C=C/C=C/C=C/C=C/[C@H](O[C@@H]2O[C@H](C)[C@@H](O)[C@H](N)[C@@H]2O)C[C@@H]2O[C@](O)(C[C@@H](O)C[C@H]3O[C@@H]3/C=C/C(=O)O1)C[C@H](O)[C@H]2C(=O)O | inactive | inactive | inactive | inactive | inactive | inactive | inactive | inactive | inactive | inactive
COC(=O)[C@H]1[C@H]2C[C@@H]3c4[nH]c5cc(OC)ccc5c4CCN3C[C@H]2C[C@@H](OC(=O)/C=C/c2cc(OC)c(OC)c(OC)c2)[C@@H]1OC | inactive | inactive | inactive | inactive | inactive | inactive | inactive | inactive | inactive | inactive
C[N+]1(C)CCN(CC(O)(c2ccccc2)C2CCCCC2)CC1 (stereo not given) | inactive | inactive | inactive | inactive | inactive | inactive | inactive | inactive | inactive | inactive
Cc1cc(-n2c(=O)[nH]c(=O)n(C)c2=O)ccc1Oc1ccc(S(=O)(=O)C(F)(F)F)cc1 | inactive | inactive | inactive | inactive | inactive | inactive | inactive | inactive | inactive | inactive
CCOC(=O)[C@H](CCc1ccccc1)N[C@H]1CCCN2CCC[C@@H](C(=O)O)N2C1=O | inactive | inactive | inactive | inactive | inactive | inactive | inactive | inactive | inactive | inactive
CO[C@@H]1[C@@H](O[C@@H]2O[C@H](C)[C@@H](O[C@H]3C[C@@](C)(O)[C@@H](OC(=O)CC(C)C)[C@H](C)O3)[C@H](N(C)C)[C@H]2O)[C@@H](CC=O)C[C@@H](C)[C@@H](O)/C=C/C=C/C[C@@H](C)OC(=O)C[C@H]1O | inactive | inactive | inactive | inactive | inactive | inactive | inactive | inactive | inactive | inactive
c1cnc2cc3c(cc2n1)[C@@H]1CNC[C@H]3C1 | inactive | inactive | inactive | inactive | inactive | inactive | inactive | inactive | inactive | inactive
Cc1onc(-c2ccccc2)c1C(=O)N[C@@H]1C(=O)N2[C@@H]1SC(C)(C)[C@@H]2C(=O)O | inactive | inactive | inactive | inactive | inactive | inactive | inactive | inactive | inactive | inactive
CO[C@H]1[C@@H](O)[C@H](N)[C@@H](O[C@H]2O[C@H]([C@H](C)N)CC[C@H]2N)[C@H](O)[C@@H]1N(C)C(=O)CN | inactive | inactive | inactive | inactive | inactive | inactive | inactive | inactive | inactive | inactive
CCN(CC)CCOC(=O)c1ccc(N)cc1Cl | inactive | inactive | inactive | inactive | inactive | inactive | inactive | inactive | inactive | inactive
CC(CN(C)C)CN1c2ccccc2S(=O)(=O)c2ccccc21 (stereo not given) | inactive | inactive | inactive | inactive | inactive | inactive | inactive | inactive | inactive | inactive
CCC(CN)CC(C)CCNCC(O)CNCC(C)CC(CC)CN (stereo not given) | inactive | inactive | inactive | inactive | inactive | inactive | inactive | inactive | inactive | inactive
O=S(O)CNc1ccc(S(=O)(=O)c2ccc(NCS(=O)O)cc2)cc1 | inactive | inactive | inactive | inactive | inactive | inactive | inactive | inactive | inactive | inactive
CN1[C@@H]2CCC[C@H]1CC(NC(=O)c1nn(C)c3ccccc13)C2 (stereo not given in full) | inactive | inactive | inactive | inactive | inactive | inactive | inactive | inactive | inactive | inactive
CC1CC(OC(=O)C(O)c2ccccc2)CC(C)(C)C1 (stereo not given) | inactive | inactive | inactive | inactive | inactive | 13.3 µM (active) | inactive | inactive | inactive | inactive
CCOc1ccc(C[C@H]2NC(=O)CCSSC[C@@H](C(=O)N3CCC[C@H]3C(=O)N[C@@H](CCCN)C(=O)NCC(N)=O)NC(=O)[C@H](CC(N)=O)NC(=O)[C@H]([C@@H](C)O)NC(=O)[C@H]([C@@H](C)CC)NC2=O)cc1 ([Mpa][dY](Et)ITNCP[Orn]G-NH2; disulfide 1-6) | inactive | inactive | inactive | inactive | inactive | inactive | inactive | inactive | inactive | inactive
CS(=O)(=O)OCCCNCCCOS(C)(=O)=O | inactive | inactive | inactive | inactive | inactive | inactive | inactive | inactive | inactive | inactive
CCOC(=O)CCC(=O)O[C@H]1[C@H](O[C@@H]2[C@@H](C)[C@H](O[C@H]3C[C@@](C)(OC)[C@@H](O)[C@H](C)O3)[C@@H](C)C(=O)O[C@H](CC)[C@@](C)(O)[C@H](O)[C@@H](C)C(=O)[C@H](C)C[C@@]2(C)O)O[C@H](C)C[C@@H]1N(C)C | inactive | inactive | inactive | inactive | inactive | inactive | inactive | inactive | inactive | inactive

SMILES | Potency [1] | Potency [2] | Potency [3] | Potency [4] | Potency [5] | Potency [6] | Potency [7] | Potency [8] | Potency [9] | Potency [10]
NCCCC[C@H](NC(=O)[C@@H]1CCCN1C(=O)[C@@H]1CSSC[C@H](N)C(=O)N[C@@H](Cc2ccccc2)C(=O)N[C@@H](Cc2ccccc2)C(=O)N[C@@H](CCC(N)=O)C(=O)N[C@@H](CC(N)=O)C(=O)N1)C(=O)NCC(N)=O | inactive | inactive | inactive | inactive | inactive | inactive | inactive | inactive | inactive | inactive
NCCC[C@H](N)CC(=O)N[C@H]1CNC(=O)[C@H]([C@H]2C[C@H](O)NC(N)=N2)NC(=O)/C(=C/NC(N)=O)NC(=O)[C@H](CO)NC(=O)[C@H](CO)NC1=O (β3hOrn-[Dap]SS[ΔAla(Z-3-ureido)][X5]; lactam 1-C) | inactive | inactive | inactive | inactive | inactive | inactive | inactive | inactive | inactive | inactive
CCOC(=O)[C@H](CCc1ccccc1)N[C@@H](C)C(=O)N1CC2(C[C@H]1C(=O)O)SCCS2 | inactive | inactive | inactive | inactive | inactive | inactive | inactive | inactive | inactive | inactive
CCCCCCCCCCCCCCCCCCCCCC(=O)Nc1ccn([C@@H]2O[C@H](CO)[C@@H](O)[C@@H]2O)c(=O)n1 | 11.9 µM (active) | inactive | inactive | inactive | inactive | inactive | inactive | inactive | inactive | inactive
CCN(CC)c1ccc(N=Nc2ccc(S(=O)(=O)N(C)C)cc2)c(S(=O)(=O)NCC[n+]2ccccc2)c1 | inactive | inactive | inactive | inactive | inactive | inactive | inactive | inactive | inactive | inactive
COC(=O)CCC(=O)CN | inactive | inactive | inactive | inactive | inactive | inactive | inactive | inactive | inactive | inactive
CCOC(=O)CN[C@@H](C(=O)N1CC[C@H]1C(=O)NCc1ccc(/C(N)=N/O)cc1)C1CCCCC1 | inactive | inactive | inactive | inactive | inactive | inactive | inactive | inactive | inactive | inactive
O=C(/C=C/c1cccc(F)c1)NC1CC1 | inactive | inactive | inactive | inactive | inactive | inactive | inactive | inactive | inactive | inactive
O=P(O)(O)OC(CO)CO | inactive | inactive | inactive | inactive | inactive | inactive | inactive | inactive | inactive | inactive
CC(C)CN(C[C@@H](OP(=O)(O)O)[C@H](Cc1ccccc1)NC(=O)O[C@H]1CCOC1)S(=O)(=O)c1ccc(N)cc1 | inactive | inactive | inactive | inactive | inactive | inactive | inactive | inactive | inactive | inactive
CCC(=O)OCC(=O)[C@@]1(OC(=O)CC)[C@H](C)C[C@H]2[C@@H]3CCC4=CC(=O)C=C[C@]4(C)[C@@]3(F)[C@@H](O)C[C@@]21C | inactive | inactive | inactive | inactive | inactive | 29.8 µM (active) | inactive | inactive | inactive | inactive
Cn1nnnc1SCC1=C(C(=O)O)N2C(=O)[C@@H](NC(=O)[C@H](OC=O)c3ccccc3)[C@H]2SC1 | inactive | inactive | inactive | inactive | inactive | inactive | inactive | inactive | inactive | inactive
OC(CN1CCCCC1)c1cc(-c2ccccc2)on1 (stereo not given) | inactive | inactive | inactive | inactive | inactive | inactive | inactive | inactive | inactive | inactive
NC[C@@H]1O[C@H](O[C@H]2[C@@H](O)[C@H](O[C@@H]3[C@@H](O)[C@H](N)C[C@H](N)[C@H]3O[C@H]3O[C@H](CO)[C@@H](O)[C@H](O)[C@H]3N)O[C@@H]2CO)[C@H](N)[C@@H](O)[C@@H]1O | inactive | inactive | inactive | inactive | inactive | inactive | inactive | inactive | inactive | inactive
CCCCCCCCCCCCCCCC(=O)OC[C@@H](NC(=O)C(Cl)Cl)[C@H](O)c1ccc([N+](=O)[O-])cc1 | inactive | inactive | inactive | inactive | inactive | 33.5 µM (active) | inactive | inactive | inactive | inactive
O=C1O[C@H]2[C@H](O)[C@@H]1OC(O)[C@H]2O (stereo not given in full) | inactive | inactive | inactive | inactive | inactive | inactive | inactive | inactive | inactive | inactive
CC(=O)OC[C@H]1O[C@@H](O[C@H]2[C@H](O)[C@@H](OC(=O)c3ccccc3C(=O)O)[C@H](O)O[C@@H]2COC(C)=O)[C@H](O)[C@@H](OC(=O)c2ccccc2C(=O)O)[C@@H]1O | inactive | inactive | inactive | inactive | inactive | inactive | inactive | inactive | inactive | inactive
C=C[C@]1(C)C[C@@H](OC(=O)CO)[C@]2(C)[C@H](C)CC[C@]3(CCC(=O)[C@H]32)[C@@H](C)[C@@H]1O | inactive | inactive | inactive | inactive | inactive | inactive | inactive | inactive | inactive | inactive
